Screens: PubChem, The Scripps Research Institute Molecular Screening Center
Compounds with a hit are over-represented: about 1.3% of the library has one in this group of screens.
IDE act – IDE (human) activation, cell-based | P14735 | HEK cells, FAbeta-B cleavage, fluorescence polarization; 0% vehicle, 100% cell-free pure enzyme wells | activation, % at 5.96 µM | actives 0.073% (n = 340,000) | AID 493087;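 active means activation above the mean of all tested compounds plus 3 SD, set per screening campaign, cut at about 17% in these data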
Target sequence (P14735 whole entry, looked up): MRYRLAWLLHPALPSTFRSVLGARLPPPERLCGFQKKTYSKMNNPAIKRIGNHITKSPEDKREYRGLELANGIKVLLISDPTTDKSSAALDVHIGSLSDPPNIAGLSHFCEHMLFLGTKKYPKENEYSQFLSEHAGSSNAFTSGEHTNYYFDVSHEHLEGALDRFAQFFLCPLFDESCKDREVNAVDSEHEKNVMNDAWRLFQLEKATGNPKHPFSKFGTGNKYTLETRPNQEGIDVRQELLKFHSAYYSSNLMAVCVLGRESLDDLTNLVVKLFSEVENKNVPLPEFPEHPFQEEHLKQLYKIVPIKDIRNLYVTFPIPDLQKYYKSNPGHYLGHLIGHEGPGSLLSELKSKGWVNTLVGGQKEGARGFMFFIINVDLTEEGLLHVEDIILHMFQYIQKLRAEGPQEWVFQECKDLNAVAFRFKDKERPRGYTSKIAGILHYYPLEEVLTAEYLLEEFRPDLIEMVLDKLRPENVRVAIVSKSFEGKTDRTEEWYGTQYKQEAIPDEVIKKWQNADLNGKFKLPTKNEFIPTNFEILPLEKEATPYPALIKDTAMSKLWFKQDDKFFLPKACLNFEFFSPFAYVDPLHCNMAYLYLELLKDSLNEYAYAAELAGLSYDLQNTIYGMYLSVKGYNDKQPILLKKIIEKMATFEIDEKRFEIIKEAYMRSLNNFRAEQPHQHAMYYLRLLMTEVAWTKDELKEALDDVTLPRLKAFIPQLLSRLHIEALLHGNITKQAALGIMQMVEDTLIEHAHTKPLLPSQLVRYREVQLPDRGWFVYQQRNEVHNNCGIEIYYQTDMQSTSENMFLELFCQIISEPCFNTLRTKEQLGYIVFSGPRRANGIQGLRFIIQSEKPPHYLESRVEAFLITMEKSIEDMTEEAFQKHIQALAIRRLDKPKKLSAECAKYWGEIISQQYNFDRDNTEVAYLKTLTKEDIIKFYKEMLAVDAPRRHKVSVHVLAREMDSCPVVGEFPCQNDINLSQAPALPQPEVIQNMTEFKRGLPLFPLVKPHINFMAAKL
PKA-R1A activ – activates the PKA-R1A holoenzyme complex. P00514+P68181. PKA-R1A dissociation, Cy5-IP20 fluorescence polarization; scaled: DMSO 0%, 113 µM cGMP 100%. activation, % at 11.4 µM. actives 0.083% (n = 340,000). AID 504707;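 active means percent activation above the mean of all tested compounds plus 3 SD, cut at about 19% in these data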;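 further: higher means more PKAc released from R1A so a rise in polarization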
PKA-R2B act – PKA-R2B complex activation; activation, % at 11.4 µM; actives 0.079% (n = 340,000); PKA-R2B holoenzyme dissociation, Cy5-IP20 fluorescence polarization; R2B truncated from residue 108, S112A mutant; 0% DMSO only, 100% 113 µM cGMP; P22694+P31323;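 active means activation above a cutoff set at the mean over all compounds plus 3 SD, cut at about 18% in these data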;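 further: higher means more holoenzyme dissociation and a rise in polarization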
eLon inh – inhibitors of E. coli Lon protease | P0A9M0 | purified E. coli Lon protease, fluorescence polarization | inhibition, % at 7.94 µM | actives 0.42% (n = 360,000) | AID 602123; in the data active means inhibition above about 13%, passing the limit was not always enough;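 further: 0% = enzyme with probe and DMSO and 100% = no enzyme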
Rin1-Abl PPI inh – inhibitors of human Rin1-Abl protein interaction. P00519+Q13671. TR-FRET Rin1/Abl binding, biochemical. inhibition, % at 7.35 µM. actives 0.4% (n = 360,000); in the data active means inhibition above about 5%, passing the limit was not always enough
IDE cell inh – cellular human IDE inhibition. P14735. HEK cells, FAbetaB cleavage, fluorescence polarization. inhibition, % at 5.59 µM. actives 0.41% (n = 320,000);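 active means percent inhibition above the average of all tested compounds plus 3 SD, set per screening campaign, cut at about 16% in these data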;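 further: IDE supplied by intact live HEK cells; FP after avidin binding of uncleaved biotin substrate so inhibition keeps polarization high; 0% = DMSO wells and 100% = 60 µM reference IDE inhibitor Ii1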
IDE cell inh cf – cellular human IDE inhibition, confirmation; shares compounds with IDE cell inh; actives 51% (n = 1,200); HEK cells, FAbetaB cleavage, fluorescence polarization; inhibition, % at 5.59 µM;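 active means mean inhibition across triplicate wells above the cutoff set by the earlier primary insulin-degrading enzyme screen, cut at about 16% in these data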;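 further: 0% = DMSO wells and 100% = 60 µM reference IDE inhibitor Ii1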
HEK cytotox – kills HEK cells in IDE inhibitor counter-screen. shares compounds with IDE cell inh. inhibition, % at 5.59 µM. AID 449730. HEK293 cytotoxicity, ATP luminescence. actives 28% (n = 1,200); in the data active means inhibition above about 22%;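 further: 0% = vehicle wells and 100% = reference cytotoxic drug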
R2B FP artifact – fluorescence polarization artifact in PKA-R2B activator counter-screen. shares compounds with PKA-R2B act. FP artifact counterscreen. activation, % at 11.4 µM. actives 6% (n = 270); in the data active means activation above about 20%;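 further: Cy5 labelled IP20 peptide probe with compound but no PKA protein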
PKA-R2B act conf – PKA-R2B complex activation, confirmation. actives 9% (n = 270). fluorescence polarization. shares compounds with PKA-R2B act. activation, % at 11.4 µM; in the data active means activation above about 19%
* hit, by the source's call; i = inactive; . = no result given.

SMILES	IDE act	PKA-R1A activ	PKA-R2B act	eLon inh	Rin1-Abl PPI inh	IDE cell inh	others
Clc1ccc(C(c2ccc(Cl)cc2)n2cc[n+](CC(OCc3ccc(Cl)cc3Cl)c3ccc(Cl)cc3Cl)c2)cc1 (configuration not stated)	19*	-2	13	5	-1	-5
Cc1ccc(N2C(=O)NC(=O)/C(=C\c3ccoc3)C2=O)cc1	-32	-2	5	-188	0	20*
O=C1NC(=O)N(Cc2ccccc2)C(=O)/C1=C\C=C\c1ccco1	-17	7	12	-173	2	17*	IDE cell inh cf=10;HEK cytotox=58*
CCC(CO)(C(=O)OC1CC2CCC(C1)N2C)c1ccccc1 (configuration not stated)	2	-2	1	-2	1	5
CN1C(=O)/C(=C/C=C/c2ccco2)C(=O)NC1=S	-6	-11	6	-94	5.4*	1
C/C(=N\N1CCCCC1c1cccnc1)c1c(O)n(C2CCCCC2)c(=S)[nH]c1=O (configuration not stated)	-32	0	4	-103	0	29*	IDE cell inh cf=14;HEK cytotox=15
CC1(C)OC(c2ccccc2)=C/C(=C/C=C2C(=O)NC(=O)NC2=O)O1	-84	3	-14	i	-13	50*	IDE cell inh cf=55*;HEK cytotox=8
ClCCNc1nc2ccc(Cl)cc2[nH]1	8	-4	-15	-3	3	3
Cc1cc(OCC(=O)N2C[C@H]3C[C@@H](C2)c2cccc(=O)n2C3)c2c(C)cc(=O)oc2c1	4	-7	-5	10	-2	13
C#CCNc1ccncc1S(=O)(=O)NC(=O)NC(C)C	1	10	20*	-4	0	1	R2B FP artifact=2;PKA-R2B act conf=2
CCN(CC)c1ccc(/C=N/c2sc3c(c2C#N)C2CCN3CC2)c(O)c1	-76	-6	-9	-383	-3	20*	IDE cell inh cf=123*;HEK cytotox=55*
S=P(NC1CCCCC1)(N1CC1)N1CC1	3	-9	-3	2	4	4
COCCCNC(=O)c1c(N)n(Cc2ccco2)c2nc3ccccc3nc12	.	.	.	-13	-1	5
CC1(C)NC(=O)[C@H]2CCCN21	3	4	-3	3	-3	0
O=C1CC=C2C3CC4N(CCC45c4cc(O)c(O)cc4N1C25)CC3=CCBr (configuration not stated)	-21	4	-3	4	31*	.
COC(=O)C1=C(c2ccc(OCc3ccccc3)cc2)C[C@@H]2CC[C@H]1N2C(=O)NCc1ccc([N+](=O)[O-])cc1	5	-13	-15	-17	-1	11
Cc1ccc2c(c1)=C/C(=C\c1c(O)[nH]c(=S)[nH]c1=O)C(=O)N=2	.	.	.	.	.	16*
O=c1c2ccccc2nc(/C=C/c2ccc3c(c2)OCO3)n1-c1ccccc1	-4	-2	-6	-10	2	-3
CCn1nc(-c2ccccc2)nc2c(=O)n(C)c(=O)nc1-2	4	9	10	83*	27*	-4
CCCC(=O)OCC[N+](C)(C)C	1	9	2	-7	1	-2
Cc1nc2ccccc2c(=O)n1-c1cccc(C(F)(F)F)c1	3	-6	-4	6	-3	3
CC(=O)O[C@H]1C(=O)[C@@]2(C)C([C@H](OC(=O)c3ccccc3)[C@]3(O)C[C@H](OC(=O)[C@H](O)[C@@H](NC(=O)Cc4ccccc4)c4ccccc4)C(C)=C1C3(C)C)[C@]1(OC(C)=O)CO[C@@H]1C[C@@H]2O (some centres not stated)	1	-3	10	-5	1	1
COC(=O)C1=C(c2cc3ccccc3s2)C[C@@H]2CC[C@H]1N2C(=O)NCc1ccccc1	-1	-9	9	-15	0	-4
COc1cc(/C=C/c2nc3ccccc3c(=O)n2-c2ccc(O)cc2)ccc1O	-47	0	-5	-159	-1	33*	IDE cell inh cf=111*;HEK cytotox=34*
CC1CCC(C(C)C)C(OC(=O)Cn2c(COc3ccccc3)[n+](C)c3ccccc32)C1 (configuration not stated)	21*	-1	-8	2	0	-10
SMILES	IDE act	PKA-R1A activ	PKA-R2B act	eLon inh	Rin1-Abl PPI inh	IDE cell inh	others
O=C1NC(=O)N(Cc2ccc(F)cc2)C(=O)/C1=C\c1ccoc1	-35	-1	0	i	3	17*
O=C(O)CCC(=O)NCCC1=c2ccccc2=N/C1=C\c1c(O)n(Cc2ccc(F)cc2)c(=S)[nH]c1=O	7	-7	8	-5	-3	3
OC(CNC1CCCCC1)C(F)(F)F (configuration not stated)	20*	-2	-8	-8	0	9
CN(C)c1ccc(/C=C2\C(=O)NC(=O)N(Cc3ccc(F)cc3)C2=O)cc1	5	5	-9	-58	-1	-2
CC(=NCc1cccnc1)c1c(O)n(-c2ccccc2C)c(=O)[nH]c1=O	-4	-1	5	-5	-2	7
Oc1ccc(CC2CC3CCN2CC3)cc1O (configuration not stated)	4	-1	-6	-5	-1	0
COc1ccc(C2=CC(c3ccc4c(c3)OCO4)c3c(c4ccccc4oc3=O)O2)cc1OC (configuration not stated)	3	7	4	4	3	.
COC(=O)C1=C(c2cccc(OCc3ccccc3)c2)C[C@@H]2CC[C@H]1N2C(=O)NCCOc1ccccc1	3	-12	-2	-1	3	2
CN1/C(=C\C=C2C(=O)NC(=O)NC2=O)C(C)(C)c2ccccc21	-65	0	5	-437	-22	57*	IDE cell inh cf=70*;HEK cytotox=12
Cc1nc2ccccc2c(=O)n1-c1ccc(C(=O)O)cc1	18*	7	-2	10	-1	4
COc1ccc(-n2c(/C=C/c3ccc(O)c(O)c3)nc3ccccc3c2=O)cc1	-99	-8	-8	-125	2	115*	IDE cell inh cf=116*;HEK cytotox=23*
O=C1NC(=O)N(c2ccc3c(c2)OCO3)C(=O)/C1=C/c1ccc(N2CCCC2)o1	-27	1	0	i	-17	19*	IDE cell inh cf=29*;HEK cytotox=6
